Reference: PubChem BioAssay AID2544 (Sanford-Burnham Center for Chemical Genomics, 2010)
About 390 (0.12%) of roughly 330,000 compounds were called active. For the sample, actives were picked, then their nearest neighbours and some compounds at random. Values without a mark were called inactive.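 The calls were made as follows: active = inhibition reaching a set limit with compound at 10 µM in the primary screen (cut at about 35% in these data); inactive = the rest.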

These molecules were tested against Intestinal-type alkaline phosphatase (Homo sapiens) (UniProt P09923) (assay: blockers of intestinal alkaline phosphatase activity – biochemical, luminescence, uHTS, primary screen (AID 2544;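 also: plate controls were DMSO wells with enzyme for no effect and no-enzyme buffer wells for full effect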)). Conditions: purified IAP, CDP-Star luminescence, 30 min; at 10 µM; hits give high values.
Sequence of Intestinal-type alkaline phosphatase (Homo sapiens) (P09923 whole entry, looked up): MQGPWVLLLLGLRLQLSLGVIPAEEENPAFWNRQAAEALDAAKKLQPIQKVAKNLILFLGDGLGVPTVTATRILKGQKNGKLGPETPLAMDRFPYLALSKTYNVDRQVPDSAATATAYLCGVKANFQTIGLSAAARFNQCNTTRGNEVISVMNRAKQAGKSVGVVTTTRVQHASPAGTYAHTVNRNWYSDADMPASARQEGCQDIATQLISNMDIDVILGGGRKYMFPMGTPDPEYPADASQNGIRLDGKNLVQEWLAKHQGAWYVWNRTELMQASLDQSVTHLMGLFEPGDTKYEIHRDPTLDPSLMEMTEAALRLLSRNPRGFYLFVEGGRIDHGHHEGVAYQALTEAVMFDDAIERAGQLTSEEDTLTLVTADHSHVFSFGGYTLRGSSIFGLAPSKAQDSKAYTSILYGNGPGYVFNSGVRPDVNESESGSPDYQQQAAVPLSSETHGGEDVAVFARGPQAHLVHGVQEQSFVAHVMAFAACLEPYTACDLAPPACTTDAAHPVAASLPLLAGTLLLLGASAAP

Compared with `CCCC1C(c2ccccc2)C(C#N)(C#N)C2(C#N)CC1(N)NC2=O` (configuration not stated), `COCCNC(=O)/C(C#N)=C/c1cccc(OCc2ccccc2)c1` is higher in inhibition: -3.9% for the first, 1.1% for the second.

First: CN(C(=O)COc1nnc(-c2cccs2)c(-c2cccs2)n1)c1ccccc1
Second: COc1cccc(C(=O)n2ccc(-c3cccs3)n2)c1
The inhibition of the first is lower: -23.1% for the first, 0.5% for the second.

Compared with `CS(=O)(=O)N(CC(=O)N1CCOCC1)c1cccc(Cl)c1Cl`, `CC(Sc1cccc[n+]1[O-])C(=O)Nc1cccc(S(=O)(=O)N2CCOCC2)c1` (configuration not stated) is lower in inhibition: -16.2% for the first, -16.4% for the second.

Compared with `NS(=O)(=O)c1cccc(NC(=O)COC(=O)/C=C/c2ccco2)c1`, `O=C(CCCl)Nc1ccc(S(=O)(=O)NCc2ccco2)cc1` is higher in inhibition: 5.2% for the first, 7.1% for the second.

First: COC(=O)c1cc2c(ccn2C)n1C
Second: COC(=O)c1ccc(COC(=O)c2cnccn2)cc1
The inhibition of the first is lower: 15.7% for the first, 21.3% for the second.

First: Cc1c(Cl)cccc1NC(=O)[C@@]1(CC(=O)O)CC(/C=C/c2ccccc2)=NO1
Second: Cc1noc(C)c1COc1ccccc1C(=O)N(C)CC(=O)Nc1cccc(F)c1
The inhibition of the first is higher: 11% for the first, -9.4% for the second.

Compared with `CSC1=NC2(C)CCCCC2C12C=CC(=O)C=C2` (configuration not stated), `CC1CCCCC1NC(=O)c1cn(C)c2ccc(S(=O)(=O)N3CCOCC3)cc2c1=O` (configuration not stated) is lower in inhibition: 12.2% for the first, -21.4% for the second.

Compared with `O=C(NCCCN1CCCCC1)C1CC(=O)N(CCc2ccccc2)C1` (configuration not stated), `O=C(NCCCc1ccccc1)C1CCC(CNc2c(N3CCCCC3)c(=O)c2=O)CC1` (configuration not stated) is lower in inhibition: -4.4% for the first, -6.9% for the second.

Compared with `O=C(CN(C(=O)c1csnn1)c1ccc(Br)cc1)NC1CCCC1`, `Cc1ccc(N(CC(=O)NCC2CCCO2)C(=O)CNS(=O)(=O)c2ccc(Cl)cc2)cc1` (configuration not stated) is higher in inhibition: -3.8% for the first, 6.2% for the second.

First: CC(C)(C)C(=O)N(Cc1ccccc1)c1ccccn1
Second: CC(NCCc1ccc(S(N)(=O)=O)cc1)C(=O)NCc1ccccc1 (configuration not stated)
The inhibition of the first is lower: -10.9% for the first, 8.3% for the second.

First: COc1ccccc1C1CCN(C(=S)Nc2ccc(Br)cc2)CC1
Second: COc1cc([N+](=O)[O-])ccc1NC(=S)N1CCN(c2ccccn2)CC1
The inhibition of the first is lower: 5.9% for the first, 6.4% for the second.

First: CCS(=O)(=O)N1CCC(N2CCN(c3ccccc3)CC2)CC1
Second: COc1ccc(N2CCN(C(=O)COC(=O)c3cccc(S(=O)(=O)Nc4ccccc4OC)c3)CC2)cc1
The inhibition of the first is higher: 15% for the first, 9.2% for the second.

First: CCCCc1ccc(NC(=S)N2CCCC(CO)C2)cc1 (configuration not stated)
Second: COc1cccc(CN(C)CC2CCCN(CCc3ccc(Cl)cc3)C2)c1OC (configuration not stated)
The inhibition of the first is higher: 7.5% for the first, -36.9% for the second.

Going from `O=C(CN1C(=O)NC(Cc2c[nH]c3ccccc23)C1=O)Nc1ccccc1C(F)(F)F` (configuration not stated) to `O=C(CNC(=O)c1cc(=O)[nH]c2ccccc12)Nc1ccc(F)c(F)c1`, the inhibition rises from -22.4% to -5.1%.

Compared with `CC(C(=O)N1CCc2ccccc21)N(C)CC(=O)Nc1ccc(F)cc1` (configuration not stated), `CCOc1ccc(NC(=O)CN(C)C(=O)CCSc2ccc(F)cc2)cc1OCC` is lower in inhibition: 22.6% for the first, -1.7% for the second.

Going from `O=C(c1cccs1)N1CCC(c2nc3ccccc3s2)CC1` to `Cn1c(SCc2nc3ccccc3s2)nnc1-c1ccc2c(c1)OCO2`, the inhibition falls from 22.5% to 16.7%.

Compared with `COc1cc2c(cc1OC)C(C(=O)NCc1ccco1)C1c3ccccc3CCN1C2=O` (configuration not stated), `Cc1cccc(-n2c(O)c(C=Nc3ccccc3N)c(=O)[nH]c2=O)c1` is higher in inhibition: -2.9% for the first, 14.1% for the second.

Compared with `O=C(CN1CCC(NC(=O)C2CC2)CC1)Nc1ccccc1[N+](=O)[O-]`, `CCOC(=O)N1CCC(NC(=O)CN2C(=O)COc3ccc(C(C)(C)C)cc32)CC1` is lower in inhibition: 1.9% for the first, -21.5% for the second.

Compared with `CCN(C(=O)COC(=O)c1cc(S(=O)(=O)N2CCc3ccccc32)ccc1OC)C1CCS(=O)(=O)C1` (configuration not stated), `Cc1ccc(S(=O)(=O)CCC(=O)OCC(=O)N(C)C2CCS(=O)(=O)C2)cc1` (configuration not stated) is lower in inhibition: 8.6% for the first, -12.8% for the second.

First: CCc1cc2c(=O)c(-c3ccon3)c(N)oc2cc1OC
Second: COc1ccc2c(c1OC)C(=O)N(c1ccc(O)cc1)C2
The inhibition of the first is higher: 6.6% for the first, -4.8% for the second.

Compared with `CCNC(=S)N(CCc1c(C)[nH]c2ccc(C)cc12)Cc1ccco1`, `CCc1ccccc1NC(=S)N(CCN1CCCCCC1)Cc1ccco1` is lower in inhibition: 3.7% for the first, -3.8% for the second.

Going from `Cc1c(C(=O)OC(C)C)sc(NC(=O)c2cccnc2)c1C#N` to `Cc1cccc(C(=O)Nc2ccc(C(=O)/C=C/c3cccs3)cc2)c1`, the inhibition falls from -1.7% to -7.8%.

Going from `Cc1ccc(C(C)(C)C)c(OCCCCN2CCCC2)c1` to `CCOC(=O)C1CCN(Cc2coc3ccc(Cl)cc3c2=O)CC1`, the inhibition falls from 10.8% to -6.6%.

Going from `O=C(C[n+]1cc(Br)cc2ccccc21)c1ccc(F)cc1` to `O=S(=O)(c1ccc(F)cc1)n1ccc(-c2cnc(-c3ccccc3)s2)n1`, the inhibition rises from -5.7% to 5.2%.

First: COc1ccc(CCOC2OC(CO)C(OC(=O)/C=C/c3ccc(O)c(OC)c3)C(O[C@H]3O[C@@H](C)[C@H](O)[C@@H](O)[C@H]3O)C2O)cc1O (some centres not stated)
Second: COc1ccc(CNC(=O)/C(C#N)=C/c2cccc(OC)c2OC)cc1
The inhibition of the first is higher: 4.7% for the first, -1.8% for the second.

Compared with `COc1cccc(CNS(=O)(=O)c2ccc3c(c2)CC(C)N3C(=O)C2CCC2)c1` (configuration not stated), `COc1cccc(CNS(=O)(=O)c2csc(C(N)=O)c2)c1` is higher in inhibition: 4.9% for the first, 13.3% for the second.

Compared with `CC1CN/C(=C\C(=O)c2ccc(Br)cc2)C(=O)N1` (configuration not stated), `Cc1ccc(C(=O)NNC2=Nc3cc([N+](=O)[O-])ccc3OC2)cc1` is lower in inhibition: -17% for the first, -72.1% for the second.

Compared with `Cc1cc(NC(=O)C(C)N2C(=O)c3ccccc3S2(=O)=O)no1` (configuration not stated), `CCn1c(C)nc2c1C(=O)c1ccccc1C2=O` is higher in inhibition: -15.1% for the first, 1.5% for the second.

Going from `Cn1cnnc1Sc1ccc(S(C)(=O)=O)cc1[N+](=O)[O-]` to `COc1nnc(-c2ccc(C)c(S(=O)(=O)N(C)C)c2)c2ccccc12`, the inhibition rises from -11.6% to 1.6%.

First: COc1cccc(/C=C2/SC(=S)N(CC(=O)NC3C=CS(=O)(=O)C3)C2=O)c1 (configuration not stated)
Second: CN1C=CC=C/C1=C1\SC(=S)N(Cc2ccccc2)C1=O
The inhibition of the first is lower: -52% for the first, -4.6% for the second.

Going from `CCCC(C(=O)NCc1ccco1)N(C(=O)CNS(=O)(=O)c1ccccc1)C1CCCC1` (configuration not stated) to `CC(=O)Nc1ccc(S(=O)(=O)NCC(=O)OCC(=O)c2ccc[nH]2)cc1`, the inhibition rises from -14.9% to 5.4%.

Compared with `Cc1cc(-c2nnc(SCC(=O)Nc3ccc(F)cc3)n2N)n[nH]1`, `COc1ccc(Cl)cc1-n1c(=S)sc2c(=O)n(-c3ccc(F)cc3)c(SCC(=O)O)nc21` is higher in inhibition: -8.7% for the first, 10.8% for the second.

Going from `Cc1ccc(OCCNC(=O)CNC(=O)c2ccc(C)c(C)c2)cc1` to `COc1ccc(CNC(=O)c2c[nH]c3c(OC)cc(OC)cc3c2=O)cc1`, the inhibition falls from -7.8% to -24.3%.

Compared with `CCOc1nnc(C)c2c(C)n(-c3cccc(Cl)c3)nc12`, `Cc1cc(C)nc(-n2ncc3c2CC(c2ccc(C(C)C)cc2)CC3=O)n1` (configuration not stated) is higher in inhibition: -4.1% for the first, 3.4% for the second.

First: Cc1ccc2occ(/C=N/NC(=O)c3ccccc3C)c(=O)c2c1
Second: c1ccc(-c2nnc3n2NC(c2ccc4c(c2)OCO4)S3)cc1 (configuration not stated)
The inhibition of the first is higher: 13% for the first, -10.6% for the second.

First: CCc1c(C)nc(N)n2c(SCC(=O)NC3CCCCC3)nnc12
Second: Nc1nnc(SCC(=O)NCC(=O)Nc2ccc(F)c(F)c2F)s1
The inhibition of the first is higher: -2.5% for the first, -11.7% for the second.

First: O=C1CN(C(=O)COC(=O)c2cnc(Cl)c(Cl)c2)c2ccccc2N1
Second: CC(=O)c1cccc(NC(=O)C2CCCN2S(=O)(=O)c2cccc3nsnc23)c1 (configuration not stated)
The inhibition of the first is lower: 6.4% for the first, 18.3% for the second.

First: COc1ccc(C2C(C#N)=C(N)N(c3ncn[nH]3)C3=C2C(=O)CCC3)cc1 (configuration not stated)
Second: COc1ccc(-c2cn3ccc(C)cc3n2)cc1
The inhibition of the first is higher: 6.9% for the first, -3.2% for the second.

Compared with `COc1ccc([N+](=O)[O-])cc1C1NN=C(c2cccc3ccccc23)S1` (configuration not stated), `O=c1[nH]c(/C=C\c2cccc(C(F)(F)F)c2)nc(O)c1[N+](=O)[O-]` is lower in inhibition: -10.4% for the first, -10.6% for the second.

Compared with `COCCNC(=O)/C(C#N)=C/c1nc(N(C)C)n(-c2ccc(F)cc2)c1Cl`, `CCc1ccc(NC(=O)NC(C)c2ccc3c(c2)OCO3)cc1` (configuration not stated) is lower in inhibition: 8.4% for the first, -18.5% for the second.

Compared with `CC(=O)Nc1ccc(S(=O)(=O)N2CCN(S(=O)(=O)c3cccs3)CC2)cc1`, `O=C(CC(Cc1ccccc1)C(=O)O)NCCc1ccc2c(c1)OCO2` (configuration not stated) is lower in inhibition: 1.1% for the first, -65.3% for the second.

`CCN1/C(=C\c2ccc3ccccc3[n+]2CC)Sc2cc(C)ccc21` was tested, and the inhibition was 39.8% (active).
With `CN1/C(=c2/s/c(=C3/C(=O)N(c4ccccc4)NC3=Nc3ccccc3)n(C)c2=O)C(C)(C)c2ccccc21` the inhibition was 35% (active).
In the case of `COc1cccc(CNS(=O)(=O)c2ccc3c(c2)N(C(C)=O)CCS3)c1`, the inhibition is reported as 38.6% (active).
With `N#C/C(=C\c1ccc(O)c(O)c1)C(=O)NCc1ccccc1` the inhibition was 37.4% (active).
For `COc1cc(/C=C2/SC(=S)N(Cc3ccccc3)C2=O)cc(OC)c1O`, the inhibition was 39.3% (active).
`O=c1c(/C=N/O)coc2ccc(Cl)cc12` was tested, and the inhibition was 54.1% (active).
With `COc1ccc2c(c1OC)C(=O)N(c1ncn[nH]1)C2` the inhibition was 39.6% (active).
`COc1ccc(C2=Nc3cc(C)ccc3OC2)cc1` was tested, and the inhibition was 41.5% (active).
For `CC(=O)c1ccc(NC(=O)C2CCCN2S(=O)(=O)c2cccs2)cc1` (configuration not stated), the inhibition was 37.2% (active).
For `CC(=NCc1ccc2c(c1)OCO2)C1=C(O)c2ccccc2C1=O`, the inhibition was 82.2% (active).
